# Results from PubChem BioAssay.
# Experiment: binders of probe aFGF10 on microarray, primary screen, stem cell growth factor project, biochemical, small-molecule microarray, fluorescence 635/667 (AID 1071);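 also: score merges 667 nm spot intensity and signal to noise from triplicate slides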
# Settings: higher = more signal
row,SMILES,composite z-score
1,CCOC(=O)NN=C1C[C@@H](O)[C@@H](O)[C@@H]2[C@@H]3C(=O)N([C@@H](C)c4ccccc4)C(=O)[C@@H]3CC[C@@H]12,0.393
2,COC(=O)[C@@H]1CC[C@H](C)[C@@H](c2ccc(C)cc2)N1C(=O)c1ccc(C=NO[C@@H](C)c2cn([C@H](CO)Cc3ccccc3)nn2)cc1,0.496
3,O=C1CCCC=C1C(O)CCOC(c1ccccc1)(c1ccccc1)c1ccccc1 (stereo not given),0.0954
4,COC(=O)CC=C[C@@H](C)[C@@H]1C=C[C@H](O)[C@@H](CO)O1,0.376
5,C[C@@H](ON=C1[C@H]2CCn3c(=O)n(-c4ccccc4)c(=O)n3[C@H]2[C@H](O)[C@@H]2O[C@H]12)c1cn([C@@H]2COC[C@H]2O)nn1,0.35
6,CO[C@@H]1COC(=O)[C@H](CCSC)NC(=O)CC=C[C@@H](C)COC(=O)CCC[C@H]1C,0.114
7,COc1cccc([C@@H]2Oc3ccc(OC)cc3C(=O)[C@H]2O)c1,0.209
8,C=CC1=C[C@H](O)[C@@H]2O[C@@H]2C12OCCCO2,0.206
9,CCOC(=O)NN=C1C[C@@H](O)[C@@H](O)[C@@H]2[C@@H]3C(=O)N(Cc4ccccc4)C(=O)[C@@H]3CC[C@H]12,0.164
10,COC(=O)[C@@H]1CC[C@H](C)[C@@H](c2ccc(C)cc2)N1C(=O)c1ccc(C=NO[C@H](C)c2cn([C@H](CO)Cc3ccccc3)nn2)cc1,0.674
11,COc1cc(O)c(C(=O)C=Cc2ccc3c(c2)OCO3)c(OC)c1,0.2
12,CCOC(=O)[C@H](CC(C)C)NC(=O)CCC1CC(OC(=O)NCc2cccc3ccccc23)CC2(CCCC(COC(=O)NCC3CCCCC3)O2)O1 (stereo not given in full),0.54
13,Cc1cc2c(c(=O)o1)[C@@H](O)[C@H]1O[C@H]1C2=O,0.336
14,Cc1ccc(S(=O)(=O)NC(CCc2ccccc2)CC(=O)C(C)(C)C)cc1 (stereo not given),0.711
15,C[C@@H](c1ccccc1)N1C(=O)[C@H]2[C@H]3[C@H](O)[C@H](O)CC(=NO[C@@H]4O[C@H](CO)[C@@H](O)[C@H](O)[C@H]4O)[C@@H]3CC[C@H]2C1=O,0.306
16,CCN1C(=O)[C@@H]2[C@H]3C(=CC[C@@H]2C1=O)C1(OCCCO1)[C@H]1O[C@H]1[C@H]3O,1.04
17,CCOC(=O)[C@H](CC(C)C)NC(=O)CCC1CC(OC(=O)NCc2cccc3ccccc23)CC2(CCCC(COC(=O)NCCCN3CCCC3=O)O2)O1 (stereo not given in full),0.208
18,CC(=O)OC[C@H]1OC(ON=CC[C@@H]2C=C[C@H](OC(C)=O)[C@@H](COC(C)=O)O2)[C@H](OC(C)=O)[C@@H](OC(C)=O)[C@@H]1OC(C)=O (stereo not given in full),0.398
19,COc1ccc(O[C@@H]2[C@H](O)CO[C@@H]2C=Cc2ccccc2)cc1,0.336
20,O=C1[C@H]2[C@H]3[C@H](O)[C@H](O)CC(=NOC[C@@H](O)COCc4ccco4)[C@H]3CC[C@H]2C(=O)N1C[C@@H]1CCCO1,0.133
21,CC(C)=CCCC(C)=CCON=C1C[C@@H](O)[C@@H](O)[C@@H]2[C@@H]3C(=O)N(C(C)(C)C)C(=O)[C@@H]3CC[C@@H]12,0.257
22,C#CCCCON=C1C[C@@H](O)[C@@H](O)[C@@H]2[C@@H]3C(=O)N(CCC(=O)OCC)C(=O)[C@@H]3CC[C@H]12,0.481
23,C[C@H]1CC[C@H]2C(=O)O[C@H](COc3ccc(C(C)(C)C)cc3)CN2[C@@H]1c1ccc(Br)cc1,-0.0634
24,CC(C)=CCCC(C)=CCON=C1C[C@@H](O)[C@@H](O)[C@@H]2[C@@H]3C(=O)N(c4cccc(Oc5ccccc5)c4)C(=O)[C@@H]3CC[C@@H]12,0.341
25,COc1ccc(O[C@H]2C=C[C@@H](c3ccccc3)O[C@@H]2COC(=O)CCC(C)=NOC(C)CN2CCCc3nc(C)c(C)cc32)cc1 (stereo not given in full),0.623
26,COC(=O)[C@H](C)NC(=O)CCC1CC(OC(=O)NCc2cccc3ccccc23)CC2(CCCC(COC(=O)NCC(c3ccccc3)c3ccccc3)O2)O1 (stereo not given in full),0.532
27,C=COC[C@@H]1CN2[C@@H](CC[C@@H](C)[C@@H]2c2ccc(Br)cc2)C(=O)O1,-0.134
28,CCOC(=O)[C@H](CC(C)C)NC(=O)CCC1CC(OC(=O)NCc2cccc3ccccc23)CC2(CCCC(COC(=O)NCCC(C)C)O2)O1 (stereo not given in full),0.176
29,CCOC(=O)[C@H](Cc1ccccc1)NC(=O)CCC1CC(OC(=O)NCCc2ccc(F)cc2)CC2(CCCC(COC(=O)NCCc3ccccc3OC)O2)O1 (stereo not given in full),0.82
30,CO[C@H](C1CCCCC1)[C@H](C)C=CCC(=O)OCCCc1ccccc1,-0.104
